Drawing on PubChem BioAssay (NCI), this text covers growth for 3 compounds.

The panel holds about 83,000 compounds, 20% with a hit somewhere; the sample as a whole holds those more often.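 Cell lines were cultured in 96-well plates, exposed to a single compound concentration, and assessed for percent growth 48 hours later.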 A number with no mark means an inactive call. Active and inactive are the calls of the source. Rule for the calls: active = growth percent below 10; inactive = the rest.

Among the test systems are NCI-H23 lung; NCI-H226 lung; NCI-H322M lung; NCI-H460 lung; HOP-92 NSCLC; NCI-H522 lung; A549/ATCC NSCLC; 786-0 renal; COLO 205 colon; DU-145 prostate; K-562 leukemia; MALME-3M melanoma; MDA-MB-231 breast; RXF 393 renal; SF-268 CNS; SF-295 CNS; SF-539 CNS; UACC-257 melanoma; M14 melanoma.
What all share (test): NCI-60 one-dose screen, 48 h (100 = growth as untreated, 0 = no growth, -100 = all killed)
Conditions in all cases: 10 µM unless noted

Consider `C=CCCCOC1[C@H](OCc2ccccc2)C(OCc2ccccc2)C(OC)O[C@@H]1CNC(=O)c1cccc(I)c1` (some centres undefined), for which the growth in the experiment on NCI-H23 lung is 44.2%; in the experiment on NCI-H226 lung, 66.5%; in the experiment with NCI-H322M lung it was 70.3%; in the experiment on NCI-H460 lung, -7.83% (active); with HOP-92 NSCLC, 67.2%; with NCI-H522 lung it was 42.1%. The growth with A549/ATCC NSCLC is 27.2%; in the experiment with 786-0 renal, 39.5%; in the experiment on COLO 205 colon, 36.9%; in the experiment on DU-145 prostate it was 49.7%; with K-562 leukemia, 52%; in the experiment on MALME-3M melanoma, 80.4%. The growth is 58% with MDA-MB-231 breast; 38.1% in the experiment with RXF 393 renal; 31.3% in the experiment with SF-268 CNS; 35% in the experiment on SF-295 CNS; 31.8% with SF-539 CNS; 36.8% in the experiment with UACC-257 melanoma. In addition, the growth in the experiment on M14 melanoma is 47.1%.

With `COc1cc2ncnc(Nc3ccc(F)c(Cl)c3)c2cc1NC(=O)/C=C/CN1CCCCC1`, the growth is -54.1% (active) in the experiment on NCI-H23 lung; -83.4% (active) in the experiment with NCI-H226 lung; -1.5% (active) with NCI-H322M lung; -69.9% (active) with NCI-H460 lung; -83.6% (active) in the experiment on HOP-92 NSCLC; -56.9% (active) in the experiment on NCI-H522 lung. Further, the growth with A549/ATCC NSCLC is -76.9% (active); in the experiment on 786-0 renal, -81.7% (active); in the experiment on COLO 205 colon, -76.6% (active); in the experiment with DU-145 prostate, -42.7% (active); in the experiment with K-562 leukemia, -28.5% (active); with MALME-3M melanoma, -80.7% (active). Also, the growth was -68.7% (active) in the experiment with MDA-MB-231 breast; -92.1% (active) in the experiment on RXF 393 renal; -74.5% (active) in the experiment with SF-268 CNS; -55% (active) with SF-295 CNS; -89.9% (active) with SF-539 CNS; -77% (active) in the experiment with UACC-257 melanoma.

As for `N#Cc1c(-c2ccc(C(F)(F)F)cc2)c(F)c(NCCC2CCC(O)C2)n2c1nc1ccccc12` (centres undefined), the growth is 72.5% in the experiment with NCI-H23 lung; 69.2% with NCI-H226 lung; 58.5% with NCI-H322M lung; 42% in the experiment with NCI-H460 lung; 32.5% in the experiment with HOP-92 NSCLC; 65.7% with NCI-H522 lung. Besides, the growth in the experiment on A549/ATCC NSCLC was 52.8%; in the experiment on 786-0 renal, 69.4%; in the experiment with COLO 205 colon it was 41.1%; in the experiment on DU-145 prostate, 47.2%; with K-562 leukemia, 25.9%; in the experiment with MDA-MB-231 breast, 22.1%. The growth was 41.4% in the experiment with RXF 393 renal; 70.7% in the experiment on SF-268 CNS; 55.4% with SF-295 CNS; 71.1% in the experiment on SF-539 CNS; 18.4% in the experiment on M14 melanoma.
